Source: PubChem BioAssay
Nrf2 block: inhibitors of Nrf2 signaling; actives 2.1% (n = 360,000); A549 ARE-Fluc reporter, luciferase luminescence, 18-24 h; Potency, µM (titrated, usually from 46 µM), usual class: inhibitors; note: nearly all actives have a fitted effect of over 60% in size
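Cells were seeded and rested 2 h, then exposed to compounds for 18-24 h. CellTiter-Fluor was read first as a viability measure. BugLite was added 15 min before the final luminescent read of ARE-luciferase activity in A549 cells.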
ATXN viability: viability counter-screen for ATXN expression inhibitors. Potency, µM (series often up to 56.7 µM), most hits filed as cytotoxic. actives 0.49% (n = 400,000). S2 cells (HEK-293 line with an ATXN2-luciferase reporter) viability, CellTiter-Fluor protease fluorescence, 24 h. AID 651635; note: nearly all actives have a fitted effect of over 40% in size
ATXN2 expr inh: inhibitors of ATXN2 expression. AID 1745845. HEK-293 ATXN2-luciferase reporter, luminescence, 24 h. actives 0.72% (n = 360,000). Potency, µM (titrated, usually from 57 µM), most hits filed as inhibitors; note: nearly all actives have a fitted effect of over 55% in size
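qHTS (up to 57 uM final) was run with 24 h compound exposure of reporter cells at 37 °C. Each well was multiplexed: SteadyGlo luminescence measured ATXN2-luciferase expression after a fluorogenic Gly-Phe-AFC viability readout (25 uM final).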
A549 tox-1: counter-screen for Nrf2 inhibitors: cytotoxicity in A549 cells; A549 ARE-Fluc cells, CellTiter-Fluor viability, 18-24 h; Potency, µM (highest dose often 46 µM), most hits filed as inhibitors; actives 0.16% (n = 390,000); AID 504648
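A549 ARE_Fluc cells in 5% FBS OPTI-MEM were exposed to compounds in concentration-response for 18-24 h at 37 deg C. Viability was read by CellTiter-Fluor fluorescence (Ex 405/Em 525) after 30 min, before the luciferase read.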
Nrf2 activator: activators of Nrf2 (ARE) signaling | AREc32 ARE-luciferase reporter (MCF7-derived line), luminescence, 24 h | Potency, µM (series often up to 46.1 µM), actives largely listed as activators | actives 0.31% (n = 410,000) | AID 624171; note: nearly all actives have a fitted effect of over 65% in size
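ARE activation measured as luciferase luminescence (Steady-Glo, 30 min RT) in AREc32_Fluc cells after 24 hr compound exposure at 37 deg C, 5% CO2; cells seeded overnight at 1000/well in OPTI-MEM, 5% FBS.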
FLuc enzyme inh: counter-screen for Nrf2 inhibitors: firefly luciferase enzyme inhibition | Potency, µM (top dose mostly 57.5 µM), most hits filed as inhibitors | actives 4% (n = 1,400) | AID 720522 | purified firefly luciferase, luminescence inhibition | shares compounds with Nrf2 block; note: nearly all actives have a fitted effect of over 65% in size
Target sequence (P08659 whole entry, looked up): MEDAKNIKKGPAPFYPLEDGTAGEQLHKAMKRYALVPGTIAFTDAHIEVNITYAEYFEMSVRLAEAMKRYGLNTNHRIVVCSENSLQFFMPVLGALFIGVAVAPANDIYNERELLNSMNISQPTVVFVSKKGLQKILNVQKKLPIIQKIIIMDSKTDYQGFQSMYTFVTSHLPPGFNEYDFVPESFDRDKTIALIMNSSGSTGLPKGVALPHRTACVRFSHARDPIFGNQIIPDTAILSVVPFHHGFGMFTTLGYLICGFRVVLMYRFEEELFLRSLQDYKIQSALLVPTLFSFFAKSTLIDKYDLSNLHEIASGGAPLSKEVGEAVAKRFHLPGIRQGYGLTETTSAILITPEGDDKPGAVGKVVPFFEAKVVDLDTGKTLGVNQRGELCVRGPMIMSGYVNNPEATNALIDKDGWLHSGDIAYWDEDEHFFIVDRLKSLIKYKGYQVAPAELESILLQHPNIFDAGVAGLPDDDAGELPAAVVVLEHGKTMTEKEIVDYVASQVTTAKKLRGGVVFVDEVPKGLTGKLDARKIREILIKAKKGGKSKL
A549 tox-2: A549 cytotoxicity, Nrf2 inhibitor counterscreen; shares compounds with Nrf2 block; A549 ARE-Fluc cells, cytotoxicity counterscreen; Potency, µM (titrated, usually from 46.1 µM), actives largely listed as inhibitors; actives 2% (n = 1,400);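 note: cells exposed to compounds for 18 to 24 hours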
Nrf2 ARE inh: Nrf2 inhibition confirmed, A549 ARE-luciferase; shares compounds with Nrf2 block; A549 ARE-firefly luciferase reporter, luminescence; Potency, µM (doses to about 46.1 µM), actives largely listed as inhibitors; actives 74% (n = 1,400); AID 720524; note: nearly all actives have a fitted effect of over 65% in size
Each line names hits and unclear results; the compound was inactive in the other large screens (follow-up assays come after a bar, where shown). Shown are actives, neighbours in structure and some others; about 2.9% of the full set was active somewhere. Calls come from the whole dose curve; as a rule, active = well fitted curve in the direction sought with a large enough effect; inconclusive = small, poorly fitted or top-dose-only effect, or another doubt; inactive = no such curve, though single readings can be large; an effect the other way counts as inactive or inconclusive.

CC(=O)c1ccc(NC(=O)c2ccc3c(c2)N(Cc2cccc(Cl)c2)C(=O)c2ccccc2S3(=O)=O)cc1	ATXN viability inconclusive
O=Cc1cc(N=Nc2cccc(C(=O)O)c2)ccc1O	Nrf2 block inconclusive
COc1ccc(CCNc2ncnc3c2oc2ccccc23)cc1OC	Nrf2 block 5.2µM, ATXN2 expr inh 28µM (no result: ATXN viability) | FLuc enzyme inh inactive | A549 tox-2 inactive | Nrf2 ARE inh 4.1µM
CCc1c(C)nc2ncnn2c1NCCc1ccc(Cl)cc1	Nrf2 block 7.31µM | FLuc enzyme inh inactive | A549 tox-2 inactive | Nrf2 ARE inh 4.61µM
NC(=Nc1nc(-c2ccccn2)cc2ccccc12)c1ccccn1	Nrf2 block 1.5µM, ATXN viability inconclusive, ATXN2 expr inh 0.32µM | FLuc enzyme inh inactive | A549 tox-2 inactive | Nrf2 ARE inh 1.6µM
COc1ccc(-c2cn3nc(C)c(C)nc3n2)cc1OC	Nrf2 block inconclusive
O=C(c1cc(S(=O)(=O)N2CCN(c3ccccc3)CC2)ccc1Cl)N1CCCC(C(F)(F)F)C1 (stereo unspecified)	Nrf2 block 4.6µM | FLuc enzyme inh inactive | A549 tox-2 inactive | Nrf2 ARE inh 5.2µM
CCN(Cc1ccncc1)Cc1ccc2c(c1)CN(C(=O)c1ccccc1)CCO2	none (no result: Nrf2 block, ATXN2 expr inh, A549 tox-1, Nrf2 activator)
NC[C@H]1O[C@H](O[C@H]2[C@H](O)[C@@H](O[C@H]3O[C@H](CO)[C@@H](O)[C@H](N)[C@H]3O)[C@H](N)C[C@@H]2N)[C@H](O)[C@@H](O)[C@@H]1O	none (no result: Nrf2 block, ATXN2 expr inh, A549 tox-1, Nrf2 activator)
CN(C1CCCCC1)S(=O)(=O)c1ccc2c(c1)c(=O)c(C(=O)NCCc1ccc(Cl)cc1)cn2C	none
COc1ccc(/C=N/NC(=O)c2ccoc2C)cc1OC	none
CN(C)c1ccc(CNc2ncnc3sccc23)cc1	Nrf2 block 4.6µM | FLuc enzyme inh inactive | A549 tox-2 inactive | Nrf2 ARE inh 12µM
C#CCOCCOCCOCCNc1nc(N2CCN(C(=O)CCCCCCCCCCNC(=O)[C@H](CO)n3cc(CCCSC)nn3)CC2)nc(N2CCN(C(=O)CCCCCCCCCCNC(=O)[C@H](CCCCN)n3cc(CCO)nn3)CC2)n1	ATXN viability inconclusive
Cc1ccc(Cl)c(OCC(O)CNC(C)(C)C)c1 (stereo unspecified)	none (no result: Nrf2 block, A549 tox-1, Nrf2 activator)
COc1ccc(N2CCN(S(=O)(=O)c3ccc4c(c3)CC(C)N4C(C)=O)CC2)cc1 (stereo unspecified)	Nrf2 block 9.2µM (no result: ATXN viability, ATXN2 expr inh) | FLuc enzyme inh inactive | A549 tox-2 inactive | Nrf2 ARE inh 5.8µM
CCOc1ccc(-n2c(-c3ccccc3)c[n+]3c2CCCCC3)cc1	Nrf2 block 2.06µM, ATXN2 expr inh inconclusive | FLuc enzyme inh inactive | A549 tox-2 inactive | Nrf2 ARE inh 5.8µM
COc1ccc(OC(C)c2nc3ccccc3[nH]2)cc1 (stereo unspecified)	Nrf2 block 9.2µM (no result: ATXN viability, ATXN2 expr inh) | FLuc enzyme inh inactive | A549 tox-2 inactive | Nrf2 ARE inh inactive
Cc1ccc(C(=O)Nc2ccc(Br)c(C(F)(F)F)c2)cc1	Nrf2 block 1.6µM (not shown: A549 tox-1) | FLuc enzyme inh 6.7µM | A549 tox-2 inactive
Cc1ccc(OC(C)C(=O)Nc2ccncc2)cc1C (stereo unspecified)	Nrf2 block inconclusive, ATXN2 expr inh inconclusive
Cc1ncc2c(c1CNC(=O)c1ccsc1)CCN(C(=O)c1c(F)cccc1Cl)C2	none (no result: Nrf2 block, ATXN2 expr inh, A549 tox-1, Nrf2 activator)
Cc1cc(C(=O)CN2C(=O)c3ccccc3S2(=O)=O)c(C)n1C(C)C	Nrf2 block 2.91µM, ATXN2 expr inh 5.01µM | FLuc enzyme inh 6.75µM | A549 tox-2 inactive | Nrf2 ARE inh 8.2µM
Clc1ccc(OCCN2CCN(c3ncnc4sccc34)CC2)cc1	Nrf2 block 0.259µM | FLuc enzyme inh inactive | A549 tox-2 inactive | Nrf2 ARE inh 0.461µM
CCN(CC)S(=O)(=O)c1ccc(C)c(NC(=S)N2CCN(Cc3ccc4c(c3)OCO4)CC2)c1	Nrf2 block 6.51µM, ATXN2 expr inh inconclusive | FLuc enzyme inh inactive | A549 tox-2 inactive | Nrf2 ARE inh 10.3µM
CCOc1ccc(OCC(=O)N2CCN(S(=O)(=O)c3ccccc3)CC2)cc1	none (no result: Nrf2 block, ATXN2 expr inh, A549 tox-1)
Cc1ccc(OCC(=O)N/N=C\c2ccc(C)o2)c([N+](=O)[O-])c1	none
COc1cc(NS(=O)(=O)c2ccc3c(c2)CC(C)N3C(=O)C2CCC2)cc(OC)c1OC (stereo unspecified)	Nrf2 block 6.51µM (no result: ATXN viability, ATXN2 expr inh, Nrf2 activator) | FLuc enzyme inh inactive | A549 tox-2 inactive | Nrf2 ARE inh 2.59µM
